Rows were chosen to be rich in hits. Some 2.4% of all compounds tested hit in one or more screens of this group.
CHO-K1 Ca PAM: M1 PAM counterscreen hit in parental CHO-K1 cells; AID 602247; activation, % at 3 µM; ATP EC20, Fluo-8 calcium fluorescence; 0% at ATP EC20, 100% at ATP max; actives 0.02% (n = 360,000);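 active = activation above the run cutoff, the mean activation of all test compounds plus 3 SD, cut at about 40% in these data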;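 note: peak over basal fluorescence ratio in a 140 s read after ATP addition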
CHRM1 antagonist: antagonists of human M1 muscarinic receptor | CHO-K1 hM1, Fluo-8 calcium fluorescence, ACh EC80 antagonist | actives 1.3% (n = 360,000) | P11229 | inhibition, % at 3 µM | AID 588852;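 active = percent inhibition above its own plate's cutoff, namely the mean of that plate's compound wells plus 3 SD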;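 note: peak over basal fluorescence ratio during 140 s after agonist addition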
Target sequence (P11229 whole entry, looked up): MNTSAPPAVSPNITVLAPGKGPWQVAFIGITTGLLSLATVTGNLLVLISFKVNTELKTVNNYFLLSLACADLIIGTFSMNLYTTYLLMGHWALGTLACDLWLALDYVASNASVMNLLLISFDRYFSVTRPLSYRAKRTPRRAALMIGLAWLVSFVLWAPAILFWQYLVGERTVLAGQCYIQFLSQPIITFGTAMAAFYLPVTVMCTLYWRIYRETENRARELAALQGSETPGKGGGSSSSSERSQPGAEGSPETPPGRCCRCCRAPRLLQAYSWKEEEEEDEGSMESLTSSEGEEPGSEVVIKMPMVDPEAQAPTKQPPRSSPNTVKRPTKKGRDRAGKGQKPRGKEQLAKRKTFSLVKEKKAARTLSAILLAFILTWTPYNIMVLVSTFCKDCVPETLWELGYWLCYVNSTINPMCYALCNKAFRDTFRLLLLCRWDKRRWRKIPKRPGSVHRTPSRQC
CHO-K1 Ca antag: counter-screen for M1 antagonists: effect in parental CHO-K1 cells. AID 602250. actives 0.6% (n = 360,000). inhibition, % at 3 µM. ATP-induced calcium, Fluo-8 fluorescence;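 active = inhibition above a per-plate cutoff, the plate's mean sample inhibition plus 3 SD, cut at about 24% in these data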
CHRM1 PAM: human CHRM1 positive allosteric modulation. P11229. CHO-K1 hM1, Fluo-8 calcium fluorescence, ACh EC20; 0% = ACh EC20, 100% = maximal ACh. activation, % at 3 µM. actives 0.088% (n = 360,000). AID 588819; in the data active = activation above about 19%, passing the limit was not always enough
CHO-K1 Ca ag: M1 agonist counterscreen hit in parental CHO-K1 cells; Fluo-8 calcium fluorescence; scaled to maximal ATP response, vehicle zero; activation, % at 3 µM; actives 0.48% (n = 360,000); AID 602248; in the data active = activation above about 15%;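 note: untransfected CHO-K1 host cells lacking M1 receptor as counterscreen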
CHRM1 agonist: human M1 muscarinic receptor agonism; P11229; CHO-K1 hM1, Fluo-8 calcium fluorescence, agonist mode; 0% DMSO, 100% acetylcholine EC100; activation, % at 3 µM; actives 0.33% (n = 360,000); AID 588814;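 active = activation above the run's mean compound activation plus 3 SD, cut at about 16% in these data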;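 note: peak over basal fluorescence ratio within a 140 s kinetic read after compound addition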
Large screens that a line does not name were inactive.

COCCn1nnnc1C(c1cccc(OC)c1OC)N1CCN(C2CCCCC2)CC1 (stereo unspecified)	CHRM1 PAM 24
O=C(/C(N=Nc1cccc(C(F)(F)F)c1)=C(/O)c1cccs1)C(F)(F)F	CHO-K1 Ca ag 16
COc1ccccc1C(=O)NCC(=O)NCC1(N2CCCCC2)CCCCC1	none
CCOC(=O)C1CCCN(c2c(NCc3ccco3)c(=O)c2=O)C1 (stereo unspecified)	CHRM1 agonist 27
C[C@@H]1CN([C@@H](C)CO)S(=O)(=O)c2ccc(Br)cc2O[C@@H]1CN(C)S(=O)(=O)c1cn(C)cn1	none
c1ccc(C(CN2CCCCC2)Oc2ccccn2)cc1 (stereo unspecified)	CHRM1 antagonist 83.2
Cc1ccccc1OC1(C)CCN(Cc2ccc(-c3ccccn3)cc2)C1 (stereo unspecified)	none
O=c1c2ccccc2nc(COc2ccccc2)n1/N=C/c1cn[nH]c1-c1ccccc1	CHRM1 antagonist 28
O=S(=O)(NCCCCCNS(=O)(=O)c1ccccc1)c1ccccc1	CHO-K1 Ca antag 24.1
C[n+]1ccn(CC(=O)c2cc(C(C)(C)C)c(O)c(C(C)(C)C)c2)c1	none
C[N+](C)(C)CCCCCC(=O)/C=N/O	CHRM1 agonist 29
CCCS(=O)(=O)NC(=O)C1(C)CCCN(C(=O)c2ccccc2Br)C1 (stereo unspecified)	none
COCCNC(=O)c1cccc(OC2CCN(Cc3ccc(C(C)C)cc3)CC2)c1	none
C=CCn1c(COc2cc(C)ccc2C(C)C)nnc1SCC(=O)c1c(N)n(C)c(=O)n(C)c1=O	none
O=c1cc(-c2c(O)c3ccccc3n(Cc3ccccc3)c2=O)[nH][nH]1	CHO-K1 Ca ag 16.8
CN1CCN(c2nc3c(c(=O)n(C)c(=O)n3C)n2Cc2ccccc2Cl)CC1	CHRM1 antagonist 57
Cc1nc2ccccc2n1Cc1ccccc1Br	CHO-K1 Ca ag 23
NC(=O)c1ccccc1NC(=O)CN1CCCCCC1	none
Cc1cc(NC(=O)Cc2cc(F)cc(F)c2)no1	none
O=C(COC(=O)CCC(=O)c1ccc(F)cc1)NCc1ccccc1Cl	none
COc1ccc(C(CCN(Cc2ccc(OC)c(OC)c2)C(C)=O)C(C)C)cc1 (stereo unspecified)	none
CCOC(=O)C1(C)CCCCN1C(=O)c1cccnc1 (stereo unspecified)	CHRM1 PAM 27
O=C(N/N=C/c1ccccc1Br)c1ccc(CSc2cccc3cccnc23)cc1	none
Cn1nc(C(F)(F)F)c(-c2cccc(C(F)(F)F)c2)c1NC(=O)Nc1ccc(F)cc1	CHRM1 antagonist 38, CHO-K1 Ca antag 33, CHO-K1 Ca ag 15
O=C(COC(=O)Cc1ccccc1[N+](=O)[O-])NNC(=O)c1ccc([N+](=O)[O-])cc1	none
NC(=O)c1cccnc1Oc1ccccc1	none
CC(C)(C)NC(=O)COC(=O)c1ccc2c(c1)C(=O)N(Cc1ccco1)C2=O	none
CSc1cccc(NC(=O)Nc2ccc(Cl)cc2)c1	CHO-K1 Ca antag 25.5
CCCCOc1cccc(C(=O)Nc2ccc(N3CCN(CC)CC3)cc2)c1	CHRM1 antagonist 75
COc1ccc(NC2=NCC(=O)N2Cc2cccs2)cc1	none
CN(C)CCCN1c2ccc3ccccc3c2Sc2cccc(Cl)c21	none
O=C(CN1C(=O)COc2ccc(S(=O)(=O)N3CCCCCC3)cc21)NCc1ccc(F)cc1	none
CN(C)/C=N/c1sc2c(c1C#N)CC(C)(C)NC2(C)C	CHRM1 PAM 23
O=[N+]([O-])c1cc(S(=O)(=O)NCCN2CCOCC2)ccc1Sc1nnnn1-c1ccccc1	CHRM1 antagonist 61.9
COc1ccccc1C(CNC(=O)c1ccc(-c2ccccc2Cl)o1)N1CCCC1 (stereo unspecified)	CHRM1 antagonist 84
COc1ccccc1Cn1c(=S)[nH]c2cc(C(=O)N3CCC(C(N)=O)CC3)ccc2c1=O	none
O=C(c1[nH]c(C(F)(F)F)nc1-c1ccccc1)N1CCN(c2c(Cl)cncc2Cl)CC1	CHRM1 agonist 17
Cc1ccc(C)c(-n2cc[nH]c2=S)c1	none
Cc1ccccc1Cn1nc(C)c(NC(=O)c2cc(CC(C)C)on2)c1C	none
C[C@H](CO)N1C[C@H](C)[C@@H](CN(C)C(=O)Nc2ccccc2)Oc2c(NS(=O)(=O)c3ccc(F)cc3)cccc2C1=O	CHRM1 PAM 26
O=C(O)CN1C(=O)C(=O)N(Cc2ccc(Cl)cc2Cl)C1=O	none
C[C@]12CCC(=O)C=C1[C@H](O)C[C@@H]1[C@@H]2[C@@H](O)C[C@@]2(C)[C@H]1CC[C@]2(O)C(=O)CO	CHO-K1 Ca antag 33
COc1ccc(Cn2c(-c3ccc(OC)cc3)n[nH]c2=S)cc1	none
CC(=O)Nc1cccc(C(=O)OCC(=O)NC2CCCCCCC2)c1	CHO-K1 Ca ag 15
Cc1ccc(C(=O)N2CCN(S(=O)(=O)c3ccc(Br)cc3)CC2)o1	none
C[C@@H]1CN([C@@H](C)CO)C(=O)c2cc(C#CCN(C)C)cnc2O[C@H]1CN(C)Cc1ccc2c(c1)OCO2	CHRM1 antagonist 61.8
COc1cc(OC)cc(C(=O)N[C@H](C(=O)OCC(=O)Nc2cccnc2Cl)C(C)C)c1	none
Cc1ccc2oc(C(=O)NCc3ccccc3)cc(=O)c2c1	none
CCOc1ccc(NC(=O)c2ccc(NC(=O)c3ccccc3Br)cc2)cc1	CHO-K1 Ca antag 30
O=C(CCN1CCC2CCC(C2)C1)c1ccccc1 (stereo unspecified)	none
COc1c(Cl)c(=O)oc2ccc(Cl)cc12	none
CCNC(=O)C1(C)CCN(C(=O)c2cccs2)C1 (stereo unspecified)	none
Cc1cccc(NC(=O)CCS(=O)(=O)c2cc3c(cc2Cl)NC(=O)CO3)c1	none
CC1Sc2ccc(S(=O)(=O)N3CCC(C(=O)Nc4ccc(Cl)cc4)CC3)cc2NC1=O (stereo unspecified)	CHRM1 antagonist 45, CHO-K1 Ca antag 31
CCOC(=O)C1CCCN(C(=O)c2ccco2)C1 (stereo unspecified)	CHRM1 agonist 51.8
COc1cccc(S(=O)(=O)N(C)C[C@@H]2Oc3ncc(C#CCN(C)C)cc3C(=O)N([C@H](C)CO)C[C@H]2C)c1	CHRM1 antagonist 48.7
CC(NCCCOc1cccc2ccccc12)c1ccccc1 (stereo unspecified)	CHO-K1 Ca ag 28.3
O=S(=O)(Nc1nc2ccccc2[nH]1)c1ccc2ccccc2c1	CHRM1 antagonist 65
CCOc1ccc(-c2cc(C(=O)N3CCN(c4ccccn4)CC3)c3ccccc3n2)cc1	none
COc1ccccc1CNc1nc(NCc2ccccc2F)c2sccc2n1	CHRM1 antagonist 40.2, CHO-K1 Ca antag 27.7, CHO-K1 Ca ag 16.5
